# The antibiotic and cytotoxicity screens of Wong et al. (2023)
# About 3,300 (8.5%) of roughly 39,000 compounds were called active. The sample holds actives, similar compounds and a random draw of the others, so the mix is not that of the screen.
# Tested on: HepG2
# Assay: cytotoxicity call (relative viability < 0.9)
# Details: 10 µM
row,SMILES,cytotoxicity call
1,C[C@H](CO)N1C[C@H](C)[C@@H](CN(C)C(=O)CCC(F)(F)F)OCCCC[C@H](C)Oc2ccc(NC(=O)c3ccccc3)cc2C1=O,inactive
2,Cc1cc(C(=O)Nc2cccc3c2O[C@@H](CN(C)S(=O)(=O)c2cccs2)[C@@H](C)CN([C@@H](C)CO)C3=O)n(C)n1,inactive
3,O=C1OCCN1N=Cc1ccc([N+](=O)[O-])o1,active
4,C[C@@H]1CN([C@H](C)CO)C(=O)c2cc(NC(=O)Nc3ccc(C(F)(F)F)cc3)ccc2O[C@@H](C)CCCCO[C@H]1CN(C)S(=O)(=O)c1ccc(Cl)cc1,inactive
5,COc1ccc(S(=O)(=O)Nc2ccc3c(c2)CC(=O)N([C@@H](C)CO)C[C@H](C)[C@H](CN(C)S(C)(=O)=O)O3)cc1,inactive
6,C[C@H](CO)N1C[C@H](C)[C@@H](CN(C)C(=O)c2cccc(F)c2)Oc2cc(C#CC3CC3)ccc2S1(=O)=O,inactive
7,C=c1ccccc1=C1NN=C(CN2CCCC2)O1,inactive
8,Nc1nnc(C(F)(F)F)[nH]1,inactive
9,COc1ccc(S(=O)(=O)N(C)C[C@@H]2OCCCC[C@@H](C)Oc3ccc(NC(=O)CCC(F)(F)F)cc3C(=O)N([C@H](C)CO)C[C@H]2C)cc1,inactive
10,C[C@@H]1CN([C@@H](C)CO)C(=O)c2cc(NS(=O)(=O)c3ccccc3)ccc2O[C@@H](C)CCCCO[C@H]1CN(C)Cc1ccc(C(=O)O)cc1,inactive
11,OC(c1ccc(-c2ccc(CN3CCN(Cc4ccncc4)CC3)cc2)c(F)c1)(C(F)(F)F)C(F)(F)F,inactive
12,C[C@@H]1CN([C@H](C)CO)C(=O)Cc2cc(NS(=O)(=O)c3cccs3)ccc2O[C@@H]1CN(C)S(C)(=O)=O,inactive
13,C[C@@H]1CN([C@H](C)CO)C(=O)c2cc(NC(=O)NC3CCCCC3)ccc2O[C@@H]1CN(C)Cc1ccc(-c2ccccc2)cc1,active
14,COc1cc(C=CC(N)=O)cc(OC)c1OC,active
15,C[C@@H]1CN([C@@H](C)CO)C(=O)c2cc(NC(=O)c3ccncc3)ccc2O[C@@H](C)CCCCO[C@@H]1CN(C)Cc1ccccc1,inactive
16,C[C@H]1CN([C@@H](C)CO)C(=O)Cc2cc(NC(=O)Cc3cn(C)c4ccccc34)ccc2O[C@H]1CN(C)Cc1ccc(Oc2ccccc2)cc1,active
17,Cc1ccc(S(=O)(=O)N(C)C[C@@H]2OCCCC[C@H](C)Oc3ccc(NC(=O)Nc4ccccc4)cc3C(=O)N([C@H](C)CO)C[C@H]2C)cc1,inactive
18,C[C@H](CO)N1C[C@H](C)[C@@H](CN(C)Cc2ccc(-c3ccccc3)cc2)Oc2ccc(NC(=O)Nc3ccc(F)cc3)cc2CC1=O,active

row,SMILES,cytotoxicity call
1,C[C@H]1CN([C@@H](C)CO)C(=O)Cc2cc(NS(=O)(=O)c3ccc(F)cc3)ccc2O[C@H]1CN(C)Cc1ccc(-c2ccccc2)cc1,inactive
2,C[C@@H]1CN([C@H](C)CO)C(=O)c2cc(NS(C)(=O)=O)ccc2O[C@H]1CN(C)C(=O)Nc1ccc2c(c1)OCO2,inactive
3,C[C@H]1CN([C@@H](C)CO)C(=O)Cc2cc(NC(=O)Nc3cccc4ccccc34)ccc2O[C@H]1CN(C)Cc1ccccc1,inactive
4,CC(C)NC(=O)N[C@H]1C=C[C@H](CC(=O)NCCCN(C)C)O[C@H]1CO,inactive
5,C[C@@H]1CCCCO[C@@H](CN(C)Cc2ccc(Cl)c(Cl)c2)[C@H](C)CN([C@H](C)CO)C(=O)c2cc(NC(=O)c3ccccc3)ccc2O1,inactive
6,C[C@@H]1CN([C@H](C)CO)C(=O)c2cccc(NC(=O)CCCCCC(=O)Nc3ccccc3N)c2O[C@H]1CN(C)CC1CCCCC1,active
7,COc1ccc(NC(=O)Nc2ccc3c(c2)C(=O)N([C@@H](C)CO)C[C@H](C)[C@H](CN(C)S(=O)(=O)c2cccs2)OCCCC[C@@H](C)O3)cc1,inactive
8,COc1ccc(S(=O)(=O)Nc2cccc3c2O[C@H](CN(C)C(=O)NC(C)C)[C@@H](C)CN([C@H](C)CO)C3=O)cc1,inactive
9,COc1ccc(CCNC(=O)[C@@H]2c3ccccc3C(=O)N(CC34CC5CC(CC(C5)C3)C4)[C@H]2c2ccc(CO)cc2)cc1,inactive
10,C[C@H](CO)N1C[C@H](C)[C@H](CN(C)CC2CCCCC2)Oc2c(NC(=O)Nc3ccc(C(F)(F)F)cc3)cccc2C1=O,inactive
11,O=C(/C=c1/nc2c([nH]c1=O)=NON2)c1ccccc1,inactive
12,Cc1ccc(S(=O)(=O)N(C)C[C@@H]2OCCCC[C@@H](C)Oc3ccc(NC(=O)c4ccccc4)cc3C(=O)N([C@@H](C)CO)C[C@@H]2C)cc1,inactive
13,C[C@@H]1O[C@@H](O[C@H]2[C@H](Oc3cc(O)c(C(=O)CCc4ccc(O)cc4)c(O)c3)O[C@H](CO)[C@@H](O)[C@@H]2O)[C@H](O)[C@H](O)[C@H]1O,inactive
14,C[C@@H]1CN([C@H](C)CO)S(=O)(=O)c2ccc(C#Cc3ccncc3)cc2O[C@@H]1CN(C)C(=O)C1CCC1,active
15,C[C@H]1CN([C@@H](C)CO)C(=O)Cc2cc(NC(=O)CCCCCC(=O)Nc3ccccc3N)ccc2O[C@@H]1CN(C)Cc1ccc(-c2ccccc2)cc1,inactive
16,C[C@@H]1CN([C@@H](C)CO)C(=O)c2cccc(NS(=O)(=O)c3cccs3)c2O[C@@H]1CN(C)CC1CC1,inactive
17,Cc1ccc(S(=O)(=O)N(C)C[C@@H]2Oc3ccc(NS(=O)(=O)c4ccc(F)cc4)cc3CC(=O)N([C@H](C)CO)C[C@H]2C)cc1,inactive
